Only some compounds are listed: those with a hit (about 19% of all), similar ones and a draw of the others.
Shiga inhibitor: A qHTS for Small Molecule Inhibitors of Shiga Toxin | Vero cells, Shiga toxin protein synthesis inhibition reporter | inhibition, % at 38.7 µM | hit rate 9.2% among 290,000; in the data active = inhibition mostly above about 28%, no sharp cut-off; inactive = mostly below about 43%
Pf growth 96h: Primary qHTS for delayed death inhibitors of the malarial parasite plastid, 96 hour incubation | P. falciparum luciferase reporter growth, 96 h | Potency, µM (highest dose often 28.7 µM), actives largely listed as inhibitors | hit rate 6.9% among 320,000
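P. falciparum expressing integrated firefly luciferase grown in erythrocytes (2% hematocrit, 0.05% parasitemia final) with compounds for 96 hours at 37 C, 5% CO2. Growth inhibition read as loss of luminescence after adding luciferase detection reagent.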
CHX counter: Cycloheximide Counterscreen for Small Molecule Inhibitors of Shiga Toxin; cell reporter, cycloheximide protein synthesis inhibition counterscreen; max response, %; hit rate 12% among 300,000; AID 2314, 2010; in the data active = max response mostly above about 13%, no sharp cut-off; inactive = mostly below about 14%; note: read at 38.3 µM for the half of the compounds with a filed dose
LASV entry inh: qHTS for Inhibitors of binding or entry into cells for Lassa Virus | Lassa virus pseudotype entry inhibition, cell reporter | Potency, µM (series often up to 37.9 µM), actives largely listed as inhibitors | hit rate 1.2% among 300,000 | AID 540256, 2011; calls by dose curve; tested in HEK293 cells; note: nearly all actives have a fitted effect of over 50% in size
MARV entry inh: qHTS for inhibitors of binding or entry into cells for Marburg Virus. Marburg virus pseudotyped entry inhibition, cell reporter. Potency, µM (top dose mostly 37.8 µM), usual class: inhibitors. hit rate 1.8% among 300,000. AID 540276, 2011; calls by dose curve; tested in HEK293 cells
Pf growth 48h: Primary qHTS for delayed death inhibitors of the malarial parasite plastid, 48 hour incubation. P. falciparum luciferase growth in erythrocytes, 48 h. Potency, µM (highest dose often 28.7 µM), usual class: inhibitors. hit rate 5.9% among 310,000. AID 504832, 2011
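First compound was added to culture medium, then infected red cells at 0.1% parasitemia and 2% hematocrit (final). After incubation at 37 C under 5% CO2, luciferase detection reagent was dispensed and light output recorded.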
Hits are given with their value; – = inactive; ? = inconclusive; · = not tested or not shown; + = active, no number; [ ] = another dose, or the depositor's remark. Unless noted, calls come from the whole dose curve; as a rule, active = well fitted inhibition curve with a large enough effect; inconclusive = small, poorly fitted or top-dose-only effect, or another doubt; inactive = no such curve, though single readings can be large or run the other way.

SMILES | Shiga inhibitor | Pf growth 96h | CHX counter | LASV entry inh | MARV entry inh | Pf growth 48h
O=C(c1cc2sccc2n1Cc1ccc(F)cc1)N1CCCc2ccccc21 | – | ? | – | – | ? | 9.3µM
Cc1ccc(-c2ccc(C3C4C=CCC(C)C4C(=O)N3Cc3ccccc3)c(F)c2)cc1 (stereo unspecified) | – | · | – | · | · | ·
COc1cccc(OC)c1C(=O)Nc1cc2c(cc1N1CCOCC1)n(C)c(=O)n2C | – | ? | – | – | – | 8.28µM
COc1ccc(CCOC(=O)c2ccc(NC(=O)CC#N)cc2)cc1 | – | – | 41 | · | · | ?
O=C1NC(NS(=O)(=O)c2ccc(Cl)cc2)(C(F)(F)F)C(=O)N1c1ccccc1 (stereo unspecified) | – | ? | – | – | – | –
CCc1nnc(NC(=O)CCC(=O)N2CCC(Cc3ccccc3)CC2)s1 | – | 10µM | – | ? | – | –
Cc1cccc(CC(C)NC(=O)CCc2nnc(-c3ccccc3)o2)n1 (stereo unspecified) | – | ? | 13 | · | · | –
COc1cccc(C(=O)NNC(=O)c2ccc(NS(=O)(=O)c3cccs3)cc2)c1OC | · | 2.1µM | · | – | – | 2.9µM
CCN(CC)c1ccc(/C=C2/C(=O)N(c3ccc([N+](=O)[O-])cc3)N=C2N2CCOCC2)cc1 | – | – | – | · | · | –
Cc1ccc(C(=O)N(c2ccccc2)C2CC(C)N(C(=O)c3ccco3)c3ccccc32)cc1 (stereo unspecified) | – | · | 17.7 | – | ? | 10.4µM
COc1ccc(C(=O)C(C)[n+]2ccc(C)c3ccccc32)cc1[N+](=O)[O-] (stereo unspecified) | – | ? | – | · | · | ?
COc1ccc(Nc2ncnc3sc(-c4ccccc4)cc23)cc1OC | – | ? | – | ? | ? | –
O=C(/C=C/c1ccc(O)c(O)c1)c1ccc(S(=O)(=O)N2CCCCCC2)cc1 | – | – | – | – | – | –
O=C(OCCCOC(=O)c1ccc(O)cc1)c1ccc(O)cc1 | – | ? | – | – | – | –
Cc1cccc(NC(=O)CSCC(=O)N(C)Cc2c(F)cccc2Cl)c1 | · | 13µM | · | – | – | ?
Cc1cc(OCCN2CCOCC2)ccc1C(C)C | 60 | – | 48 | ? | – | –
CCC(CC)c1nnc(NC(=O)c2cccc(S(=O)(=O)N3CCc4ccccc43)c2)s1 | – | ? | – | ? | – | 15µM
CCCCC(C(=O)NC(C)(C)C)N(Cc1ccccc1Cl)C(=O)c1snc(C(N)=O)c1N (stereo unspecified) | – | – | – | ? | ? | 10.4µM
CCc1cccc(CC)c1N(COC)C(=O)Cn1c(C(C)O)nc2ccccc21 (stereo unspecified) | – | 9.3µM | – | – | ? | –
CCn1c2ccc(C)cc2c2nc3cc(C(=O)O)ccc3nc21 | 61.4 | – | 43.6 | – | ? | –
Cc1ccc(C2(C)NC(=O)N(CC(=O)NCc3cccs3)C2=O)cc1 (stereo unspecified) | – | – | – | – | – | –
CCOC(=O)CC(NC(=O)Cn1nnc(-c2ccc(C(F)(F)F)cc2)n1)c1ccccc1Cl (stereo unspecified) | · | · | · | – | ? | ·
O=C(Nc1cccc(-c2ccc(F)cc2)c1)C1CCCN(C(=O)c2cscn2)C1 (stereo unspecified) | – | – | – | · | · | –
CC1(C)CC(=O)c2sc(NC(=O)CN3C(=O)CCC3=O)nc2C1 | 74 | – | 50 | · | · | –
CCc1cn(C2CC(O)C(CO)O2)c(=O)[nH]c1=O (stereo unspecified) | · | – | · | · | · | –
SMILES | Shiga inhibitor | Pf growth 96h | CHX counter | LASV entry inh | MARV entry inh | Pf growth 48h
O=c1c(-c2ccccc2)c1-c1ccccc1 | 104 | 5.4µM | 65 | · | · | 6.7µM
COc1cc(/C=C(\NC(=O)c2cc(OC)c(OC)c(OC)c2)C(=O)NC(C(=O)O)c2ccccc2)cc(OC)c1OC (stereo unspecified) | – | 13µM | – | ? | – | –
O=C(Cn1cnc2ccccc2c1=O)Nc1ccc(S(=O)(=O)N2CCOCC2)cc1 | – | –[5.75 µM] | – | ? | – | –
C[C@@H]1CC=C[C@H]2[C@H]1C(=O)N(Cc1ccccc1)[C@H]2c1ccc2ccccc2c1Br | – | ? | – | · | · | 10.4µM
CC(=O)c1ccc(NC(=O)Nc2ccc3snnc3c2)cc1 | · | · | · | ? | – | ·
O/N=C/c1cc(Br)ccc1OCc1cccc(F)c1 | – | – | 26 | – | ? | –
O=C(N/N=C/c1cccs1)c1cccnc1 | – | – | – | – | – | –
Cc1onc(-c2ccccc2)c1C(=O)N1CCOC12CCN(c1cccc(F)n1)CC2 | – | ? | – | – | ? | ?
O=C(c1cccc(S(=O)(=O)N2CCN(c3ccc(F)cc3)CC2)c1)N1CCCCCCC1 | · | ? | · | – | – | ?
Fc1ccccc1/C=N/n1cc(-c2ccccc2)[nH]c1=S | 63.6 | ? | 18.0 | – | – | ?
CC(C)CSc1nnc2c(n1)[nH]c1ccccc12 | – | ? | 32.1 | ? | ? | ·
Nc1nc(-c2cccnc2)nn1C(=O)c1ccc(Cl)cc1 | – | – | – | – | – | –
COc1ccccc1C(=O)NCCC(=O)N1CCCCCCC1 | · | – | · | – | – | ?
COCCNC(=O)C(c1cccs1)N(C(=O)Cn1nnc2ccccc21)c1ccccc1 (stereo unspecified) | – | ? | – | – | – | –
Cc1nc2ncnn2c(C)c1Cc1ccc(Cl)cc1F | – | – | – | – | – | –
COc1ccc(-c2cc(C(F)(F)F)nc(N3CCN(Cc4ccccc4)CC3)n2)cc1OC | – | – | – | ? | ? | 10.4µM
COc1ccc(CNC(=O)CCOc2ccc(C(C)(C)C)cc2)cc1 | – | – | – | ? | – | ·
Cc1nc2ccc(NC(=O)NC(=O)c3c(Cl)cccc3Cl)cc2o1 | – | ? | – | – | – | ?
COc1ccc(-c2nnc(SCC(=O)Oc3cccc(C)c3C)o2)cc1 | · | · | · | – | – | ·
CCOC(=O)c1[nH]c2c(c1Cc1ccccc1C)C(=O)CC(c1ccccc1)C2 (stereo unspecified) | · | · | · | – | – | ·
COc1ccc(C(=O)CC(=O)C(=O)Nc2ccc(C)c(Cl)c2)cc1 | – | – | 23 | · | · | ·
O=C(NC1CC1)c1cc2cc(Br)ccc2s1 | 51 | – | 38 | – | – | ?
COc1ccccc1C(=O)NCCC(=O)NC1CCCC(C)C1C (stereo unspecified) | · | ? | · | ? | – | ?
c1ccc2c(c1)[nH]c1nc(SCCN3CCOCC3)nnc12 | – | ? | 13.4 | ? | ? | ?
Cn1c(SCC(=O)NC2CC2)nnc1-c1cccs1 | 75 | – | 62 | – | – | –
SMILES | Shiga inhibitor | Pf growth 96h | CHX counter | LASV entry inh | MARV entry inh | Pf growth 48h
CCOC(=O)c1sc(NC(=O)CC2OC(=O)c3ccccc32)nc1C (stereo unspecified) | · | – | · | – | – | –
CC1(C)CC(=O)C2=C(C1)OC(N)=C(C#N)C2c1cccc(OC(=O)c2ccco2)c1 (stereo unspecified) | – | 2.94µM | – | – | – | –
O=C(CC12CC3CC(CC(C3)C1)C2)NC(=S)N1CCCCC1 | – | 9.28µM | – | – | – | –
CC(=O)Nc1ccc(OC(=O)CC2SC(=O)NC2=O)cc1 (stereo unspecified) | – | – | – | – | – | ·
CCN(CC)CCN(C(=O)c1ccc2c(c1)CCCC2)c1nc2c(C)cccc2s1 | – | ? | – | ? | ? | 9.3µM
CC12CCC(=O)N1C(C(=O)Nc1ccc(S(=O)(=O)N3CCCCC3)cc1)CS2 (stereo unspecified) | · | – | · | – | – | ?
CC1CCCN(c2ncnc3c2nc2n3CCCCC2)C1 (stereo unspecified) | · | · | · | – | · | ·
O=C(NCC1CCCO1)C(c1cccs1)N(C(=O)c1ccc(-c2ccccc2)[nH]1)C1CCCC1 (stereo unspecified) | – | ? | – | ? | ? | 10µM
Cc1cccc(N(C)S(=O)(=O)c2csc(C(N)=O)c2)c1 | – | 0.66µM | – | ? | – | –

Screening data: PubChem, National Center for Advancing Translational Sciences (NCATS)
